Test [1] concerns the target T1, Ephrin type-A receptor 3 (Homo sapiens) (UniProt P29320).
T1 sequence (whole entry): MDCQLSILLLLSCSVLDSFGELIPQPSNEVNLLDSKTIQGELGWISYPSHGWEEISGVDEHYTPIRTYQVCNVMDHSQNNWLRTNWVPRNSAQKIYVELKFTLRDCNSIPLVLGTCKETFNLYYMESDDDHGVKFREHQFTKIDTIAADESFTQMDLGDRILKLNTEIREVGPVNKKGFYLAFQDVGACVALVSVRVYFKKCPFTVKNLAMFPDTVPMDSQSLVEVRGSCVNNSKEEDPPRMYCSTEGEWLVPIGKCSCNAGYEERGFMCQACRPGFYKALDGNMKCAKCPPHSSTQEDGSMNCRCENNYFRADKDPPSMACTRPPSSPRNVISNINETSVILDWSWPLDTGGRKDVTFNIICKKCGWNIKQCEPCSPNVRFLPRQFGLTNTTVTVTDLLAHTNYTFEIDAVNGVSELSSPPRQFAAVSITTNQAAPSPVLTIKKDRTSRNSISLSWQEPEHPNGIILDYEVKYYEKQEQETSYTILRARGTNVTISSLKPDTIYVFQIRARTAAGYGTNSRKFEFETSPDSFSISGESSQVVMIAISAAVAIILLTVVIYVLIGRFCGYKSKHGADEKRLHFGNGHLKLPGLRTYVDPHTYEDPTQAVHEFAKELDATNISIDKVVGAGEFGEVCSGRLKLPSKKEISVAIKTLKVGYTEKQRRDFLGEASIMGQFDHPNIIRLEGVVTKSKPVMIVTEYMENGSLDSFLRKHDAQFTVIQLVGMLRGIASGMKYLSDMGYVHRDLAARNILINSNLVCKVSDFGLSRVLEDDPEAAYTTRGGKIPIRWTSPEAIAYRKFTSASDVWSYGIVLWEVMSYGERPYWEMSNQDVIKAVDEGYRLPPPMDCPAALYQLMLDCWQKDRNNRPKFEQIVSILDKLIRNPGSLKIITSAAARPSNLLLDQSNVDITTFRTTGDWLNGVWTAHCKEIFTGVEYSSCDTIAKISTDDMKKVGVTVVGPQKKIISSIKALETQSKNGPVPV
As to conditions: at 10 µM; call rule not given here.

Test [2] concerns the target Ephrin type-A receptor 4 (Homo sapiens) (UniProt P54764). As to conditions: at 1 µM.
For test [3] the target is unchanged. The note with it: at 10 µM.
The target of test [4] is Ephrin type-A receptor 7 (Homo sapiens) (UniProt Q15375). The note with it: at 10 µM.
Test [5] concerns the target T2, Ephrin type-A receptor 8 (Homo sapiens) (UniProt P29322).
T2 sequence (whole entry): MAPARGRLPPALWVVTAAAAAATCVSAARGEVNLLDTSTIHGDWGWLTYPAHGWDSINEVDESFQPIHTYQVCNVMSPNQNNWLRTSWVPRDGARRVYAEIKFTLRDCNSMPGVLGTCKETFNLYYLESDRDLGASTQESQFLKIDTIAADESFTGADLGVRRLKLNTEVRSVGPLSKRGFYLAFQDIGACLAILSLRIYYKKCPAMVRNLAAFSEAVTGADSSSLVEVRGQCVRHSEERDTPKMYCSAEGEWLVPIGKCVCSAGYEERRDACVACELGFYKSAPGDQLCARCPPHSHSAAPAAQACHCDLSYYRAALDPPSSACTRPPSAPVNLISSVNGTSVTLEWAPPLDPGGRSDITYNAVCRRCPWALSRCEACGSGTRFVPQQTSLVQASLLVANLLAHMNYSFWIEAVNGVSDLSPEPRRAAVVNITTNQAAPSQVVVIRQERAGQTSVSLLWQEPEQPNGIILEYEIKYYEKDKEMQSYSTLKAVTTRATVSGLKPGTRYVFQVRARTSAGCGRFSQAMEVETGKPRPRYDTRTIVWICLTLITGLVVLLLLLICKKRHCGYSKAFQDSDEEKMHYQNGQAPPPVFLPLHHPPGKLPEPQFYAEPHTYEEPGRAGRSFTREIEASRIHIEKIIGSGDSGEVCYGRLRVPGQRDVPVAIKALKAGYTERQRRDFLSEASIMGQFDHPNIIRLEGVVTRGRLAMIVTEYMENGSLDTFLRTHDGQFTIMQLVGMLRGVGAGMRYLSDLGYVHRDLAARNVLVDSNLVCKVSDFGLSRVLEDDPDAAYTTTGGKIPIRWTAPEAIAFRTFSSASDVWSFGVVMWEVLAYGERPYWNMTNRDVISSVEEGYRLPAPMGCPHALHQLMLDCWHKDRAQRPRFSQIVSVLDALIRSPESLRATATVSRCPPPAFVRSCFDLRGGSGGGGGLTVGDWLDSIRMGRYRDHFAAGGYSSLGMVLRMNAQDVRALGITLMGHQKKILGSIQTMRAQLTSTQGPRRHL
The note with it: at 1 µM.

The target in test [6] is T2, Ephrin type-A receptor 8 (Homo sapiens). As to conditions: at 10 µM.
Test [7] concerns the target T3, Ephrin type-B receptor 1 (Homo sapiens) (UniProt P54762).
T3 sequence (whole entry): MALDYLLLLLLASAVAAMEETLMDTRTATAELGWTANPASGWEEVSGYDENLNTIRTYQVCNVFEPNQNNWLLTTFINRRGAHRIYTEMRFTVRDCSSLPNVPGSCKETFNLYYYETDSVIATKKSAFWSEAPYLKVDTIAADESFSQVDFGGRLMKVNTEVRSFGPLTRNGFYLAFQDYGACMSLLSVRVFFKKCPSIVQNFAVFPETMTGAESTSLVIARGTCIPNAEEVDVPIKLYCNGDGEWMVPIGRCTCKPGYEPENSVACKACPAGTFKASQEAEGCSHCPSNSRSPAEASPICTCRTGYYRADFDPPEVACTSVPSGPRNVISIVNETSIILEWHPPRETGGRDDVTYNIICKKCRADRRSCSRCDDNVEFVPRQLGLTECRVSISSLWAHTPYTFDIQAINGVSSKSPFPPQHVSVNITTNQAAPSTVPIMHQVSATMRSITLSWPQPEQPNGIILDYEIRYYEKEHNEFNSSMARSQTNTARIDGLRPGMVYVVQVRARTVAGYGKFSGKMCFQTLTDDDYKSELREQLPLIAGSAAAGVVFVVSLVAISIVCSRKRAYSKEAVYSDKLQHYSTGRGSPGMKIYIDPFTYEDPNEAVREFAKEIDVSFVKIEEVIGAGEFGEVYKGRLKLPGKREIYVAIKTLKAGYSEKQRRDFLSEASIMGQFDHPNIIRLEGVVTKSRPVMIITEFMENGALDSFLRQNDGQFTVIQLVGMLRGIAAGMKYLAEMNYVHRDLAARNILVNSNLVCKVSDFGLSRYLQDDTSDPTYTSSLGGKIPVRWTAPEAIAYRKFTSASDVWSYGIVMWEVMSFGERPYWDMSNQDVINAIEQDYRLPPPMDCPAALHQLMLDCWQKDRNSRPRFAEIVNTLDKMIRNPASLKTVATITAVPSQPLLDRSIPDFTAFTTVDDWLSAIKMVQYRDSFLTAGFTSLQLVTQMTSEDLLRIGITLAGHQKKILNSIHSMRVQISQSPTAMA
As to conditions: at 1 µM.

Test [8] deals with T3, Ephrin type-B receptor 1 (Homo sapiens). The note with it: at 10 µM.
Test [9] deals with T4, Ephrin type-B receptor 2 (Homo sapiens) (UniProt P29323).
T4 sequence (whole entry): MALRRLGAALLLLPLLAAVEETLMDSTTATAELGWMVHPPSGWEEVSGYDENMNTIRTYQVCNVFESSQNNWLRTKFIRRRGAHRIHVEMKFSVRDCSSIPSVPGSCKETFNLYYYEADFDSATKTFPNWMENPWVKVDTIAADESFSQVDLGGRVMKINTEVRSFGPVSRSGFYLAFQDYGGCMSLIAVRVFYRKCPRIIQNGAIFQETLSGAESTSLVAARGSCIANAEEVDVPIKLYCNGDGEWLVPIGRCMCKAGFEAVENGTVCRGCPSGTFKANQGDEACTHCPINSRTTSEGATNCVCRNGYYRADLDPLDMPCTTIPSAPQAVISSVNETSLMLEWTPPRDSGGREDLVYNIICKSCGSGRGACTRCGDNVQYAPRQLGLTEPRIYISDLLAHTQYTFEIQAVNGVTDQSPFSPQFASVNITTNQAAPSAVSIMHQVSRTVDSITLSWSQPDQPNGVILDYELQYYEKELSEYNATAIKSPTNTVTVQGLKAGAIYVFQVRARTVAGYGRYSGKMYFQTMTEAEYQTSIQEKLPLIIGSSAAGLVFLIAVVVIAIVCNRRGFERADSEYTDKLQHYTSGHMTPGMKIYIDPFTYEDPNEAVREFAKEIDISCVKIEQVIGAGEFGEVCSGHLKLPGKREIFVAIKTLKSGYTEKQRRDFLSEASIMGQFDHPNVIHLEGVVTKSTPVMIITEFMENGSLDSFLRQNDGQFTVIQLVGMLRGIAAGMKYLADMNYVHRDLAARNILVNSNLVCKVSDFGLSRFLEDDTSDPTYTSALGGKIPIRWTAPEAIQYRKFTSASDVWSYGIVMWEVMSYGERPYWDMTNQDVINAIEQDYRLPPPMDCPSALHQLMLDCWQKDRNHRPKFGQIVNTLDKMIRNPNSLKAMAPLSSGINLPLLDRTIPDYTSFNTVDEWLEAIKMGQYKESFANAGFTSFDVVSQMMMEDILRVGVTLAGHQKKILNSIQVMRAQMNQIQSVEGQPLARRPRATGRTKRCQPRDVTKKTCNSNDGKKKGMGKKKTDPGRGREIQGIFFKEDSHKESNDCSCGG
The note with it: at 1 µM.

For test [10], the target named is T5, Ephrin type-B receptor 3 (Homo sapiens) (UniProt P54753).
T5 sequence (whole entry): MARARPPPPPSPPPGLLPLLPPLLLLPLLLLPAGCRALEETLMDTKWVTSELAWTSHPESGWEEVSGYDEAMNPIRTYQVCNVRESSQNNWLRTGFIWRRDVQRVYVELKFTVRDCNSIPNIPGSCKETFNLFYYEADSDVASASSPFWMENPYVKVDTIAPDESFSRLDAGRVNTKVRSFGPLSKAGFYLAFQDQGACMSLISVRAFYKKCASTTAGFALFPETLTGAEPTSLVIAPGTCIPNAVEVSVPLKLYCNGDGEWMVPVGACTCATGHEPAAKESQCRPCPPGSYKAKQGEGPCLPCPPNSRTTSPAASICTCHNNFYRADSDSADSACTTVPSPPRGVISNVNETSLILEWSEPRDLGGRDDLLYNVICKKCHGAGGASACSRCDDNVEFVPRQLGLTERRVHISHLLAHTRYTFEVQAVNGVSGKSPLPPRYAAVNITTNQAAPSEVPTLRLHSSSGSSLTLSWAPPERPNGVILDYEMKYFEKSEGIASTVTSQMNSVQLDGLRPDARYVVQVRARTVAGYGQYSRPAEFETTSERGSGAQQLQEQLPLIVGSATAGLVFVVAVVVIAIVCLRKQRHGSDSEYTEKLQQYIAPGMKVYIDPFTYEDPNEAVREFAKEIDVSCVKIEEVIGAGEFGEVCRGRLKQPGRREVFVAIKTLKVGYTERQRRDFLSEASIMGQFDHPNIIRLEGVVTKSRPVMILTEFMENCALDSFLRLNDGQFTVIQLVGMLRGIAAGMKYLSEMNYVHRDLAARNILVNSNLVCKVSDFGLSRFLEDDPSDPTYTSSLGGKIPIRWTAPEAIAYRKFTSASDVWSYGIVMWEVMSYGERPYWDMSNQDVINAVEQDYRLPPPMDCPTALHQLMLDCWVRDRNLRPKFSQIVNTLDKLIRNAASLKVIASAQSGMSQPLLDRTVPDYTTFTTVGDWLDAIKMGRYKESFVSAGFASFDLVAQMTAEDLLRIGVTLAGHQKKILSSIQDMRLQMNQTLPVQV
As to conditions: at 1 µM.

The target in test [11] is T5, Ephrin type-B receptor 3 (Homo sapiens). The note with it: at 10 µM.
The target of test [12] is Receptor tyrosine-protein kinase erbB-4 (Homo sapiens) (UniProt Q15303). As to conditions: at 1 µM.
Test [13] has the same target. As to conditions: at 10 µM.

Sequence of Ephrin type-A receptor 4 (Homo sapiens) (P54764 whole entry): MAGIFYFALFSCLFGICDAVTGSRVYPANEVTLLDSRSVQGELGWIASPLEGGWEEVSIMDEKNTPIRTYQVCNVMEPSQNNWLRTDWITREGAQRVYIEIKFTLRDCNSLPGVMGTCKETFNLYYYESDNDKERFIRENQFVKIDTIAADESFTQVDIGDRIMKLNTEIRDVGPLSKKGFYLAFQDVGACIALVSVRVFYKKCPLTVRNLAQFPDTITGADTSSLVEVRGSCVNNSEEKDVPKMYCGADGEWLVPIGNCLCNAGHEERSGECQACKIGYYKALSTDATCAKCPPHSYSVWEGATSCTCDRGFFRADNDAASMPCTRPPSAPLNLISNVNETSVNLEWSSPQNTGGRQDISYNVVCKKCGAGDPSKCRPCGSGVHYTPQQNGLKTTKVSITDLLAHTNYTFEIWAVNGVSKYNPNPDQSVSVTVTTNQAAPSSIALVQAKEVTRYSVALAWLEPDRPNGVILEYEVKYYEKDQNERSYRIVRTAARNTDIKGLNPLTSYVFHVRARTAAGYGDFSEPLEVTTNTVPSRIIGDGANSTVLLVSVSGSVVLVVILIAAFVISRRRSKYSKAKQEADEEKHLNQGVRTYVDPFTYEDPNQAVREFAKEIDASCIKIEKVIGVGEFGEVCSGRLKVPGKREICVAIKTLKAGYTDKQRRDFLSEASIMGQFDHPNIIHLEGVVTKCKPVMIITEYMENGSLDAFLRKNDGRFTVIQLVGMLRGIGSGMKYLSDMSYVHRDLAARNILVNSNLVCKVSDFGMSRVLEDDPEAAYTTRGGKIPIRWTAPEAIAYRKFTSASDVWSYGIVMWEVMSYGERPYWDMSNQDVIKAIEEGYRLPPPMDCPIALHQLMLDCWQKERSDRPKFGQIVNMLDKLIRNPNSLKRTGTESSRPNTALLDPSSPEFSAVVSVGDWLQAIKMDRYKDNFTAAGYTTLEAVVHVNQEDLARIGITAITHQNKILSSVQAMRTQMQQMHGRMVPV
Sequence of Receptor tyrosine-protein kinase erbB-4 (Homo sapiens) (Q15303 whole entry): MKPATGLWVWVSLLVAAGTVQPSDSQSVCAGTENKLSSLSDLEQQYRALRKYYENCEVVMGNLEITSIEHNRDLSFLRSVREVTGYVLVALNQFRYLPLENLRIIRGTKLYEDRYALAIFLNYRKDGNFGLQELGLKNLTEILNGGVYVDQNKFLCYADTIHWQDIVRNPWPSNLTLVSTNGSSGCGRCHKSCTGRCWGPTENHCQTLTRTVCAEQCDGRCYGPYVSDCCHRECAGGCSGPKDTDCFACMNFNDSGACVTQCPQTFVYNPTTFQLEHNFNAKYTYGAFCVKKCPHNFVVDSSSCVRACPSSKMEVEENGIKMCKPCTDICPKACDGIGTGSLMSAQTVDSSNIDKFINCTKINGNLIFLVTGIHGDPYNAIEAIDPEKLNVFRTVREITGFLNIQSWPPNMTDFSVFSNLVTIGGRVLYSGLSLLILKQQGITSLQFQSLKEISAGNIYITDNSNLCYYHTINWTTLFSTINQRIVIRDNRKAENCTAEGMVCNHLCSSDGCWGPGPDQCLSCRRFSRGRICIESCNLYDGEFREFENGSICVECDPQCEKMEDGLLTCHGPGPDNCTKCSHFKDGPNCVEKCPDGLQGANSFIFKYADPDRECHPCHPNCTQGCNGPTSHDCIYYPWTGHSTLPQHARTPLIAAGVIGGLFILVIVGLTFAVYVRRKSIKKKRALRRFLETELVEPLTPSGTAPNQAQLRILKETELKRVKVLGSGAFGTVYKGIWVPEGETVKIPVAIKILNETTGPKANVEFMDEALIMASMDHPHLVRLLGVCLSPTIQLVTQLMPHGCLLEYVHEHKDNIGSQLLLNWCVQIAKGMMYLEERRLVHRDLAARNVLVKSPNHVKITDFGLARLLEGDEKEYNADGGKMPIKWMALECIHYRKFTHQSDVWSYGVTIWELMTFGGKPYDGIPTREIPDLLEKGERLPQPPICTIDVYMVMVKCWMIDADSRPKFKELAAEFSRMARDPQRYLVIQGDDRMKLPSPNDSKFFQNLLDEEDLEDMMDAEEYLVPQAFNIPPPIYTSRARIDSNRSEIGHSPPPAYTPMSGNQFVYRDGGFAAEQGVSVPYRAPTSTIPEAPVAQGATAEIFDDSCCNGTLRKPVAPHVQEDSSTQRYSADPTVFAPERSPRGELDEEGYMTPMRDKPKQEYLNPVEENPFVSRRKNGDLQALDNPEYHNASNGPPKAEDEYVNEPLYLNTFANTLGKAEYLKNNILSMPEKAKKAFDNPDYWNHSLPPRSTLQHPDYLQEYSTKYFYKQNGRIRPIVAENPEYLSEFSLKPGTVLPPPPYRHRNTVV
Sequence of Ephrin type-A receptor 7 (Homo sapiens) (Q15375 28-998 limits assumed): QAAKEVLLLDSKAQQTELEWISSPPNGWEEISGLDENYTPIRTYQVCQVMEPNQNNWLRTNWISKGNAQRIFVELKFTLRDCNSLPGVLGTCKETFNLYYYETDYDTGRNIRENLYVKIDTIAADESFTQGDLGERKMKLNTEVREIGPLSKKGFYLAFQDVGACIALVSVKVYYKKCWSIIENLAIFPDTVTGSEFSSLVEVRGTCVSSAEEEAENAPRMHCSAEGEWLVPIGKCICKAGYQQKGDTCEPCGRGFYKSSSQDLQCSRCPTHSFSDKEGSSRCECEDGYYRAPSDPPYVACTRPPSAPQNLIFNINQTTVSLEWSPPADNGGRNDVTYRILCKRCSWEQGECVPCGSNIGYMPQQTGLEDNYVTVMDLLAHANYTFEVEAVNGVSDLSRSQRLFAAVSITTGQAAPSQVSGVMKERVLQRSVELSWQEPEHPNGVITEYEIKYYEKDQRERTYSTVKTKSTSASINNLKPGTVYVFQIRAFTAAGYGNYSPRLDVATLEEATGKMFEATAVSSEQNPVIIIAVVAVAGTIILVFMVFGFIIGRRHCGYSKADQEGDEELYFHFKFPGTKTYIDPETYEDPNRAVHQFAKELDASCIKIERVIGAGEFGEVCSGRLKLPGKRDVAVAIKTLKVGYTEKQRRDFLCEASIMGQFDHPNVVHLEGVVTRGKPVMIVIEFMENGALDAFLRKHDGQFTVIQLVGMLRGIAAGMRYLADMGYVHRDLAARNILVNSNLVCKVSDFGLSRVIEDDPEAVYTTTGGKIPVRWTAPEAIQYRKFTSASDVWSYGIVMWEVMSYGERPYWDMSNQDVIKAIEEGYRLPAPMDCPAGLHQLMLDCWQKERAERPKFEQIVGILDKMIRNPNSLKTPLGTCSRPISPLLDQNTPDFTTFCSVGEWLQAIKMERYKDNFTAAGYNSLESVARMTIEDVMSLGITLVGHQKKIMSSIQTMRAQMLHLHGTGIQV

In general, residual activity refers to the signal under treatment as a percentage of the control signal. `COc1ccc2c(c1)c(C1=C(c3c[nH]c4ccccc34)C(=O)NC1=O)cn2CCCN(C)C`: the residual activity in test [1] was 60%; in test [2], 115%; in [3], 73%; in test [4], 44%; in test [5] it was 100%; in test [6], 96%. Moreover, the residual activity in test [7] was 80%; in test [8], 53%; in [9], 109%; in test [10], 111% (inactive); in test [11], 124%; in test [12], 75%. In test [13], the residual activity was found to be 53%.
